Rows were chosen to be rich in hits. Some 21% of all compounds tested hit in one or more screens of this group.
DRD3 agonist: D3 dopamine receptor (human) agonism | P35462 | D3R DiscoveRx beta-arrestin cells, luminescence, 90 min | max activation, % | 410,000 compounds, 0.58% hits | AID 652048; in the data active = max activation above about 30%; also: 0% is about no effect
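Agonist mode: compounds and dopamine controls were applied to plated cells for 90 min at 37 degrees C after an overnight attachment at 1500 cells/well. Luminescent read-out followed 30 - 60 minutes at room temperature with DiscoveRx detection reagent.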
ClpP mod: qHTS Assay for Activators of ClpP. ATP-dependent Clp protease proteolytic subunit (Bacillus subtilis (strain 168)), P80244. purified B. subtilis ClpP, FRET peptide cleavage, 20 min. Potency, µM (series often up to 57.5 µM), without a hit: top-dose activity change, negative = active. 340,000 compounds, 1.9% hits. AID 651965, 2013; active = well fitted falling curve with a large enough effect; inconclusive = small, poorly fitted or top-dose-only effect; inactive = no such curve, though single readings can be large or run the other way; also: potency is read from the fitted curve at half-maximal effect; the source files actives as falling curves though it sought activators and does not explain the sign; nearly all actives have a fitted effect of over 65% in size
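ClpP 10 microg/mL final, pH 8 Tris/KCl buffer with BSA, glycerol, Tween-20; compound pinned in; FRET-FV substrate; RT 20 min; Ex320/Em430; ΔFRET vs ADEP 5.8 microM, DMSO, no enzyme.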
TDP1 cell CPT: DT40-hTDP1 cell growth loss with CPT; 420,000 compounds, 12% hits; chicken DT40 Tdp1-/-;hTDP1 cells + 20 nM CPT, ATP luminescence, 48 h; Potency, µM (top dose mostly 46.2 µM), without a hit: top-dose activity change, negative = growth inhibition, hits mostly inhibitors; also: potency is read from the fitted curve at half-maximal effect; % is scaled to controls: 0 for no effect and ±100 for the full control effect; nearly all actives have a fitted effect of over 55% in size
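Chicken DT40 Tdp1-/- cells complemented with human TDP1, 400 cells/well, exposed to compounds plus 20 nM camptothecin for at least 48 h at 37 C; viability read as ATP content by CellTiter-Glo luminescence.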
IL-1B inflam inh: inflammasome signaling inhibition, IL-1 beta readout | THP-1 LPS/ATP IL-1B secretion, AlphaLISA, 16 h; stronger effect = lower value | activity change, % at 57.5 µM | 360,000 compounds, 4.7% hits; in the data active = activity change below about -50%; inconclusive = mostly about -30% to -49%; also: % is scaled to controls: 0 for no effect and ±100 for the full control effect
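THP-1 cells pretreated 1 hr with compounds (up to 57.5 uM final), then stimulated with LPS (250 ng/mL final) plus ATP (1.25 mM final); secreted IL-1B measured by AlphaLISA after 16 hr, decreased signal indicating inhibition.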
TDP1 cell noCPT: qHTS for Inhibitors of human tyrosyl-DNA phosphodiesterase 1 (TDP1): qHTS in cells in absence of CPT; DT40 Tdp1-/- hTDP1 cells, no CPT, ATP luminescence, 48 h; AID 686978, 2013; 420,000 compounds, 15% hits; Potency, µM (titrated, usually from 46.2 µM), inactives show at the highest dose activity change, negative = growth inhibition, most hits filed as inhibitors; also: potency is read from the fitted curve at half-maximal effect; % is scaled to controls: 0 for no effect and ±100 for the full control effect; nearly all actives have a fitted effect of over 55% in size
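DT40 Tdp1-/-;hTDP1 cells, no CPT (DMSO vehicle only), 400 cells/well; compounds pin-transferred; ≥48 hr, 37 °C; CellTiter-Glo 30 min RT dark, luminescence read.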
D3 antag: D3 dopamine receptor (human) antagonism; P35462; D3R cells, DiscoveRx beta-arrestin luminescence, antagonist mode; stronger effect = lower value; max response, negative = inhibition, %; 360,000 compounds, 2.5% hits; AID 652054; in the data active = max response below about -50%; inconclusive = no clear call, values can overlap the other calls; also: % is scaled to controls: 0 for no effect and ±100 for the full control effect
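Cells plated overnight at 1500 cells/well, then exposed to library compounds with dopamine controls for 90 minutes at 37 degrees C. DiscoveRx reagent added for 30–60 minutes at room temperature; luminescence read, quantitative HTS format.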
* = called active by the depositor; i = inactive; ? = inconclusive; . = no result given. Unless noted, calls follow the shape of the dose curve; as a rule, active = well fitted inhibition curve with a large enough effect; inconclusive = small, poorly fitted or top-dose-only effect; inactive = flat fitted curve, though single readings scatter.

SMILES	DRD3 agonist	ClpP mod	TDP1 cell CPT	IL-1B inflam inh	TDP1 cell noCPT	D3 antag
c1ccc2c(c1)nc(NCc1ccc3c(c1)OCO3)n2CCN1CCOCC1	-3.1	0.2%	-14.1%	0.0	-6.9%	-19.6
Cc1nn(Cc2ccccc2Cl)c(C)c1NC(=O)c1nc2ncccn2n1	-5.9	0.7%	13µM*	9.3	13µM*	?
Cc1cccc(CC(=O)NCCN2CCCCC2)c1	-8.4	-0.6%	-15.3%	-19.3	4.9%	-17.8
Clc1ccc(Cn2ncc3c(N4CCCCC4)ncnc32)cc1	0.4	-5.2%	16.4µM*	-8.3	20.6µM*	23.5
COc1ccccc1NC(=O)NNC(=O)c1ccc2c(c1)NC(=O)C(C)(C)O2	-17.9	.	23.1µM*	20.3	?	-18.9
COc1ccc(/C=C/C(=O)OCC(=O)NC(=O)NC(C)(C)C)cc1	1.2	.	-13.4%	5.9	-25.4%	-9.6
COc1cc(Cn2c(=O)oc3ccc(C)cc32)ccc1OC(C)C	1.5	1.0%	-27.3%	-5.9	-18.9%	13.6
O=S(=O)(NCCCc1ccccc1)c1ccc(Cl)cc1	-5.3	0.3%	?	8.0	-29.5%	38.2
O=C(N/N=C/c1ccccn1)c1cc(-c2ccccc2)nc2ccccc12	-20.5	-4.4%	?	0.0	16.4µM*	0.0
CCOc1ccc(NS(=O)(=O)c2ccc(C(=O)N(C)Cc3cccc(OC)c3OC)cc2)cc1	-2.4	-5.7%	14.6µM*	-0.5	14.6µM*	?
Cc1ccc(C(C)C)c(OCCCn2c(=O)oc3ccc(C)cc32)c1	2.0	-1.3%	?	.	16.4µM*	.
N=c1c2c(n(Cc3cccc(Cl)c3)c3c1CCC3)CCCC2	6.4	0.3%	2.59µM*	-78.6*	1.84µM*	-24.2
O/N=C/c1cn(-c2ccccc2)nc1-c1ccccc1	44.9*	.	?	-7.1	?	55.0
COc1ccc(NC(=O)CSc2nc3ccccc3n2Cc2cccc(OC)c2)cc1	17.4	-1.5%	?	.	?	.
CC(C)(C)OC(=O)N1CCC[C@H]1C(=O)NCc1ccc(F)cc1F	-1.1	-0.8%	-0.4%	4.0	1.3%	13.7
Cc1ccc2[nH]c3c(NCc4ccco4)ncnc3c2c1	1.7	17.8µM*	23.1µM*	-21.2	18.4µM*	10.4
NCCNS(=O)(=O)c1cccc2c(Cl)cccc12	.	.	26.6µM*	.	26.6µM*	.
CC(C)(C)NC(=O)C1CCC(C)(C(=O)O)C1(C)C (configuration not stated)	32.7*	-3.5%	-1.8%	-0.3	4.3%	14.8
CCOC(=O)N1CCC(NC(=O)C2CCCN(Cc3nc(-c4ccc(CC)cc4)oc3C)C2)CC1 (configuration not stated)	0.7	-5.7%	2.91µM*	-9.0	1.46µM*	-1.8
COc1ccc(NC(=O)CN(C)C(=O)c2ccc(-c3ccccc3Cl)o2)cc1	-14.8	.	-18.6%	?	?	-11.1
COC(=O)c1[nH]c2ccc(Br)cc2c1NC(=O)CN1CCCc2ccccc21	-1.0	-5.0%	20.6µM*	-52.9*	18.4µM*	5.7
O=C1/C(=N\S(=O)(=O)c2cccs2)C([n+]2ccccc2)=C([O-])c2ccccc21	-9.9	0.4%	2.31µM*	-62.7*	2.31µM*	-17.1
COCCn1c(SCC(=O)Nc2cccc(NC(C)=O)c2)nc2c([nH]c3ccccc32)c1=O	-5.4	-24.2%	?	i	3.26µM*	-15.4
Cc1noc(C)c1COc1cccc(C(=O)OCC(=O)N2CC(=O)Nc3ccccc32)c1	1.0	0.2%	0.581µM*	83.5	0.651µM*	14.3
Cc1ccc(S(=O)(=O)NC(=O)N(CCC#N)Cc2ccccc2)cc1	2.2	.	30.1%	8.6	21.2%	8.9
SMILES	DRD3 agonist	ClpP mod	TDP1 cell CPT	IL-1B inflam inh	TDP1 cell noCPT	D3 antag
O=C(CCc1nnc(-c2ccc(-c3ccccc3)cc2)o1)N1CCCCC1	31.5*	.	?	-0.6	20.6µM*	31.4
O=C(NCc1ccc(F)cc1)C1CCN(C(=O)c2ccc(-n3ccc4ccccc43)s2)CC1	0.7	?	16.4µM*	.	14.6µM*	.
O=P(O)(O)OC[C@H]1O[C@](O)(COP(=O)(O)O)[C@@H](O)[C@@H]1O	-17.0	.	7.0%	.	-4.5%	.
CC(OC(=O)/C=C/c1ccco1)C(=O)NC1CCCCC1 (configuration not stated)	-4.6	-1.8%	-19.2%	9.1	?	-6.0
Cc1nc(SCC(=O)NCC2CCCO2)[nH]c(=O)c1C (configuration not stated)	0.2	.	1.7%	14.8	-0.4%	-8.1
Cc1ccc(NC(=O)CSc2nc(N)cc(N)n2)cc1S(=O)(=O)N1CCOCC1	-8.2	.	-3.0%	21.5	-11.9%	13.3
O=C(c1cc(-c2cccnc2)nc2ccc(Cl)cc12)N1CCN(S(=O)(=O)c2cccs2)CC1	2.8	-12.4%	?	i	16.4µM*	5.2
CC(C)(C)NC(=O)NC(=O)COc1ccc(Br)cc1Br	3.0	-2.0%	-26.0%	-6.5	-29.6%	-5.9
Cc1ccc2nc(-c3ccc(C#N)cc3)c(Cc3ccccc3C(F)(F)F)n2c1	-10.1	4.7%	23.1µM*	-9.2	?	-29.3
CCn1c(C)nc([N+](=O)[O-])c1Sc1ccc(F)cc1	2.1	-1.0%	?	?	16.4µM*	-0.1
COc1cc2ccc(-c3ccc4ccccc4n3)cc2cc1OC	27.6	3.8%	?	-3.6	6.51µM*	116.1
COc1ccc(CC(=O)NCCS(=O)(=O)N2CCN(c3ccc(F)cc3)CC2)cc1OC	6.6	-2.3%	?	39.7	?	25.9
O=C(CC(c1ccco1)S(=O)(=O)c1ccccc1)c1ccccc1 (configuration not stated)	8.8	-2.6%	-7.4%	-18.2	?	11.2
Cc1ccnc2cc(Cl)cc(Cl)c12	.	-1.2%	-14.8%	.	-3.2%	.
O=C(C[n+]1ccccc1)N/N=C/c1ccc(Cl)cc1	-6.2	-1.0%	5.0%	-4.1	11.0%	-0.9
